Experimental data reported in PubChem BioAssay (NCATS).
Inconclusive results are not listed. Where a call stands in place of a potency, no number is given. Calls of active or inactive are those of the source. Unless noted, the call rests on the fitted dose curve; in most records, active means well fitted curve in the direction sought with a large enough effect; inconclusive means small, poorly fitted or top-dose-only effect, or another doubt; inactive means no such curve, though single readings can be large; an effect the other way counts as inactive or inconclusive.

Assays:
[1] = NFAT Signaling Pathway (AID 444; active means well fitted curve in either direction with a large enough effect, not every such curve was filed as active;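 further: carbachol stimulus at about its EC50 of 1 µM final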); conditions: Jurkat NFAT-bla M1, carbachol, beta-lactamase ratio, 5 h; at 38 µM (top of the series)
In short: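 Jurkat cells with NFAT-driven β-lactamase reporter and co-expressed M1 receptor, stimulated with carbachol (final 1 uM, ~EC50), compound titration, 5 h at 37 °C. CCF4 loaded 1 h at RT; 460/530 nm ratio gave %activity and AC50.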

[2] = Stat Signaling Pathway (AID 446; active means well fitted curve in either direction with a large enough effect, not every such curve was filed as active;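 further: ME-180 cervical cancer cells given 40 pM IL-6 alongside compound; SIE-controlled beta-lactamase reporter measured as 460/530 nm FRET emission ratio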)
In short: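 ME-180 cells carrying a SIE-driven beta-lactamase reporter are stimulated with 40 pM IL-6 for 5 h at 37C in the presence of compound. The 460/530 nm FRET substrate ratio is read after 2.5 h at RT. Data are normalised to 300 pM IL-6 and to 125 nM JAK inhibitor controls.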

[3] = biological target: Glucocorticoid receptor (Homo sapiens) (UniProt P04150); test: GR-GFP Redistribution (AID 450;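 active means compounds whose dose series gives a full or clear partial fitted curve of increased nuclear translocation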; further: potency means the concentration at half of the fitted maximal effect); conditions: U2OS GR-GFP nuclear translocation, laser cytometry, 2 h
[4] = biological target: Glucocorticoid receptor (Homo sapiens) (UniProt P04150); test: GR-EFC Redistribution (AID 451; calls by dose curve; further: potency means the concentration at half of the fitted maximal effect); conditions: CHO-K1 GR-EFC translocation, beta-gal luminescence, 2 h
In short: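 CHO-K1 cells expressing nuclear EA and GR-ED fragments of b-gal; compounds titrated up to 46 uM final, 2 h at 37 C. GR nuclear translocation read as complemented b-gal luminescence after 1 h RT detection.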

[5] = biological target: Mitogen-activated protein kinase 10 (Mus musculus) (UniProt Q61831); test: JNK3 AlphaScreen Assay (AID 530; active means well fitted curve in either direction with a large enough effect, not every such curve was filed as active;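 further: kinase came from lysate of stimulated human HepG2 cells; signal reports phosphorylation of biotinylated GST-cJun 1-79 at Ser73 with 10 µM ATP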)
In short: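 Pre-activated (IL-1β/TNFα) JNK3 in HepG2 lysates phosphorylates biotin-GST-cJun(1-79), 10 uM ATP; anti-phospho-cJun(Ser73) AlphaScreen read at room temperature, pH 7.6 Tris buffer. Compounds pre-incubated 15 min as titrations.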

[6] = biological target: 3',5'-cyclic-AMP phosphodiesterase 4B (Homo sapiens) (UniProt Q07343); test: qHTS Assay for Inhibitors of PDE-IV (AID 607; active means well fitted activation curve with a large enough effect in the main read-out, with a control signal flat, not every such curve was filed as active)
In short: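 HEK293 ACTOne cells with CNG channel (1000/well), endogenous PDE4; membrane potential dye, compounds up to 22.9 uM final. Fluorescence Ex 535/Em 590; RO 20-1724 (100 uM final) as reference.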

[7] = biological target: Guanine nucleotide-binding protein G(i) subunit alpha-1 (Homo sapiens) (UniProt P63096); test: qHTS Assay for Inhibitors of RGS12 GoLoco Motif Activity (Green Fluorophore) (AID 879);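 further: negative values mean loss of peptide binding seen as reduced polarization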
In short: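 Fluorescence polarization assay: 50 nM Gαi1 with 10 nM FITC-labeled RGS12 GoLoco peptide in 10 mM Tris pH 7.5, 150 mM NaCl, 0.1 mM GDP, 0.05% NP40, 10 min at room temperature with compound.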

[8] = qHTS Assay for Identification of Small Molecule Agonists for Hypoxia Response Element Signaling Pathway (AID 914; active means well fitted activation curve with a large enough effect in the signal ratio, with a control signal flat, not every such curve was filed as active; the % refers to the signal ratio); conditions: ME-180 (cervical carcinoma) HRE-bla reporter, beta-lactamase ratio, CoCl2, 17 h; activation: hits give high values
In short: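 Positive modulation of EC50 CoCl2-induced hypoxia response element signaling is measured in ME-180 cells with a beta-lactamase reporter. Compounds are titrated, incubation runs 17 hours, and %Activity derives from the blue/green ratio.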

[9] = biological target: Muscarinic acetylcholine receptor M1 (Rattus norvegicus) (UniProt P08482); test: qHTS Assay for Antagonists of Acetylcholine Muscarinic M1 Receptor: Kinetic Measurement of Intracellular Calcium Response (AID 943);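 further: Fluo-4 calcium signal as peak divided by basal fluorescence over 4 min; nearly all actives have a fitted effect of over 75% in size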
In short: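 Rat M1-CHO cells, 2000/well, overnight → Fluo-4 no-wash dye with probenecid, 1 h 37C → compound 10 min, room temp → basal read 6 s → carbachol EC80 (100 nM) → 4 min kinetic read; peak/basal.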

[10] = biological target: Pyruvate kinase (Leishmania mexicana) (UniProt Q27686); test: qHTS Validation Assay for Inhibitors of Leishmania Mexicana Pyruvate Kinase (AID 945)
In short: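 qHTS eight-point titrations against 0.2 nM LmPYK (E451W) in imidazole buffer pH 7.2 with 0.5 mM PEP, 0.1 mM ADP; 1 h, room temperature. Readout: PKLight luminescence, normalized to neutral DMSO wells.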

[11] = biological target: Alpha-galactosidase (Coffea arabica) (UniProt Q42656); test: Counterscreen for Glucocerebrosidase Inhibitors: qHTS Assay for Coffee Bean alpha-Galactosidase at pH 4.5 (AID 957)
In short: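 Coffee bean alpha-galactosidase 2 nM, substrate 4-MU-alpha-Gal 80 uM, pH 4.5 citrate/Tween-20, 20 min RT. Cpd titration 0.7 nM–77 uM. Stop pH 10, fluorescence 365/440 nm; Hill-equation AC50.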

[12] = biological target: Alpha-galactosidase A (Homo sapiens) (UniProt P06280); test: Counterscreen for Glucocerebrosidase Inhibitors: qHTS Assay for Human alpha-Galactosidase at pH 4.5 (AID 992)
In short: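 Human enzyme (2 nM) with 80 uM 4-methylumbelliferyl alpha-D-galactopyranoside in 50 mM citric acid, 0.005% Tween-20, pH 4.5, 20 min at room temperature. Compounds 0.7 nM–77 uM; fluorescence Ex 365/Em 440 after pH 10 stop; AC50 from Hill fits.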

[13] = biological target: alpha-glucosidase (Oryza sativa, rice) (UniProt Q653V4); test: Counterscreen for Glucocerebrosidase Inhibitors: qHTS Assay for Rice alpha-Glucosidase at pH 5.0 (AID 997)
In short: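 Rice alpha-glucosidase (4 nM final) with 400 uM 4-methylumbelliferyl-alpha-D-glucopyranoside in citrate buffer pH 5.0, 20 min at room temperature, stopped at pH 10; fluorescence 365/440 nm, compounds 0.7 nM–77 uM, AC50 from Hill fits.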

[14] = biological target: Alpha-galactosidase (Coffea arabica) (UniProt Q42656); test: Counterscreen for Glucocerebrosidase Inhibitors: qHTS Assay for Coffee Bean alpha-Galactosidase at pH 5.9 (AID 998)
In short: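 Green coffee bean enzyme (2 nM) with 4-methylumbelliferyl alpha-D-galactopyranoside (80 uM) in 50 mM citric acid, 0.005% Tween-20, pH 5.9, 20 min at room temperature; compounds 0.7 nM–77 uM. Stopped at pH 10, fluorescence Ex365/Em440; Hill-fit AC50.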

[15] = Validation of Assay for Modulators of Lamin A Splicing (AID 1459; active means well fitted curve in the direction sought with a large enough effect in the signal ratio; the % refers to the signal ratio;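 further: cells exposed to compound for two days before reading; ratio rise marks activators and ratio drop marks inhibitors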)
In short: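 Dual-reporter HeLa S3 line (lamin A-EGFP minigene, DsRed2) treated with compounds 48 hrs, 0.5% DMSO final. Endpoint: EGFP/DsRed2 total intensity ratio from laser-scanning microplate cytometry.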

[16] = biological target: DNA repair nuclease/redox regulator APEX1 (Homo sapiens) (UniProt P27695); test: qHTS Validation Assay for Inhibitors of the Human Apurinic/apyrimidinic Endonuclease 1 (APE1) (AID 1705;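 further: TAMRA fluorescence gain over two minutes as APE1 cuts a quenched THF abasic duplex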)
In short: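 Substrate: 50 nM final fluorophore/quencher THF-abasic duplex. Enzyme preincubated with compounds 15 min, RT. Progress derived from fluorescence difference, third minus first kinetic read.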

[17] = Counterscreen for APE1 Inhibitors: Fluorescent Dye Displacement Validation Assay (AID 1707)
In short: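 Thiazole Orange (250 nM) bound to 50 nM TAMRA-labelled dsDNA with tetrahydrofuran abasic site; displacement by DNA-binding compounds lowers fluorescence. Buffer 50 mM Tris-HCl pH 7.5, 50 mM NaCl, 2 mM MgCl2, 0.01% Tween-20; endpoint read at 480/540 nm.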

[18] = biological target: Endonuclease 4 (Escherichia coli (strain K12)) (UniProt P0A6C1); test: Counterscreen for APE1 Inhibitors: qHTS Validation Assay for Inhibitors of Endonuclease IV (AID 1708)
In short: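 E. coli EndoIV at 2 nM final, preincubated 15 min at room temperature with compound, then 50 nM TAMRA/BHQ-2 THF abasic-site duplex added. Buffer: 50 mM Tris-HCl pH 7.5, 50 mM NaCl, 2 mM MgCl2, 1 mM DTT, 0.01% Tween-20. Kinetic fluorescence increase, third minus first read.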

[19] = qHTS for differential inhibitors of proliferation of Plasmodium falciparum line Dd2 (AID 1882); conditions: Potency: Plasmodium falciparum Dd2 proliferation inhibition; further: nearly all actives have a fitted effect of over 65% in size
In short: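 Dd2-infected erythrocytes (0.3% parasitemia, 2.5% hematocrit final) incubated with compound 72 h at 37 C, 5% CO2; lysed with saponin/Triton buffer containing SYBR Green I, incubated overnight in the dark, then read by fluorescence (485/535 nm). Normalized to 0.29 uM artemisinin and DMSO.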

[20] = qHTS for differential inhibitors of proliferation of Plasmodium falciparum line W2 (AID 1883); conditions: Potency: Plasmodium falciparum W2 proliferation inhibition;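 further: potency means the concentration at half of the fitted maximal effect; parasites grown with compound for 72 h before lysis and staining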
[21] = biological target: ATP-dependent DNA helicase Q1 (Homo sapiens) (UniProt P46063); test: qHTS Validation Assay for Inhibitors of RecQ-Like Dna Helicase 1 (RECQ1) (AID 2353)
In short: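 50 nM RECQ1T1 preincubated 15 min with compound in Tris pH 8.0 buffer with MgCl2, DTT, Tween-20 and 2.5 ug/ml poly(dI-dC); started with 200 nM TAMRA/BHQ-2 forked duplex and 2 mM ATP. Unwinding read as fluorescence (525/598 nm), two reads 2 h apart.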

[22] = Validation screen for small molecules that induce DNA re-replication in MCF 10A normal breast cells (AID 463097); further: nearly all actives have a fitted effect of over 60% in size
In short: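 Following 48 hr compound incubation (37 C, 5% CO2), MCF 10A cells receive Hoechst for 40 min at 37 C. Nuclei are then scanned (excitation 405 nm, emission 500-530 nm) for total fluorescence intensity.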

[23] = Quantitative high throughput screen for delayed death inhibitors of the malarial parasite plastid, 48 hour incubation (AID 488752); further: nearly all actives have a fitted effect of over 65% in size
In short: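 Readout is firefly luciferase luminescence from a reporter integrated into the parasite genome, with lower signal taken as inhibited growth. Infected red cells (0.1% parasitemia, 2% hematocrit final) are cultured with compound for one 48 h cycle at 37 C.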

[24] = biological target: M-phase phosphoprotein 8 (Homo sapiens) (UniProt Q99549); test: qHTS Validation Assay for Inhibitors for MPP8 Chromodomain Interactions with Methylated Histone Tails (AID 488949);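 further: 50 nM MPP8 with 50 nM peptide preformed then compounds added for 30 min; AlphaScreen signal from MPP8 chromodomain bound to biotinylated H3K9me3 peptide; top concentration of the series differs between compounds; nearly all actives have a fitted effect of over 55% in size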
In short: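 Chemiluminescent proximity assay: histidine-tag capture via nickel acceptor beads, biotin peptide via streptavidin donor beads. Protein and peptide each at 50 nM, pH 7.4, with 30 min incubations at room temperature for complex formation, compound exposure and bead binding.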

[25] = biological target: Thyrotropin receptor (Homo sapiens) (UniProt P16473); test: qHTS Assay for Antagonists of the Thyroid Stimulating Hormone Receptor (AID 488980)
In short: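 Inhibition of TSH-stimulated cAMP accumulation was quantified by homogeneous time-resolved FRET in TSHR-transfected HEK293 cells. Agonist: TSH, 4 nM final (EC80).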

[26] = biological target: Thyrotropin-releasing hormone receptor (Homo sapiens) (UniProt P34981); test: qHTS for Small Molecule Agonists and Allosteric Enhancers of Human TRH Receptor: Validation Screen for Agonists (AID 493127;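 active means calcium activation more than 3 SD above the typical response in the agonist read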;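 further: intracellular calcium rise by fluo-8 fluorescence before TRH EC20 addition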); conditions: TRH receptor agonist cell assay; at 2 µM; hits give high values
In short: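 Cells 2000/well, 10% FCS, 18 h 33.5C/5% CO2 → fluo-8 Ca dye, RT 30 min–1.5 h → FDSS baseline 10 × 1 s → compound added → 230 cycles (1 s/cycle) agonist mode. TRH controls.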

[27] = biological target: Galactokinase (Homo sapiens) (UniProt P51570); test: qHTS Validation Assay for Inhibitors of Human Galactokinase (GALK) (AID 493189)
In short: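 Enzyme activity is inferred from ATP consumption: human GALK phosphorylates galactose (100 uM) using 35 uM ATP for 1 h at room temperature, and luciferase-based Kinase-Glo Plus reports unconsumed ATP.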

[28] = Validation screen for small molecules that induce DNA re-replication in SW480 colon adenocarcinoma cells (AID 504364)
In short: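 250 cells/well; compound pinned in; 48 hr, 37 C, 5% CO2; Hoechst added, 40 min; nuclear fluorescence imaged, 405 ex / 500-530 em; re-replication scored as increase in high-intensity nuclei.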

[29] = biological target: DNA dC->dU-editing enzyme APOBEC-3G (Homo sapiens) (UniProt Q9HC16); test: qHTS for inhibitors of Vif-A3G interactions: Validation (AID 588379)
In short: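 HeLa cells stably expressing Vif and A3G-eYFP, 700 cells/well, incubated overnight at 37 deg C, then exposed to compound overnight at 37 deg C. Inhibition of Vif-mediated degradation read as increased yellow fluorescence (Ex 488/Em 500-530) by laser-scanning cytometry.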

[30] = biological target: Voltage-gated inwardly rectifying potassium channel KCNH2 (Homo sapiens) (UniProt Q12809); test: qHTS Assay for Small Molecule Inhibitors of the Human hERG Channel Activity (AID 588834);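 further: top concentration of the series differs between compounds; lower thallium flux fluorescence means stronger hERG block; nearly all actives have a fitted effect of over 50% in size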
In short: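 Blockade is seen as reduced FluxOR thallium-flux fluorescence in U2OS cells expressing hERG from a BacMam construct, in Opti-MEM with 2% FCS. Concentration-response data fitted to the Hill equation for AC50.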

[31] = test system: Zika virus NS2B-NS3 protease; test: Primary screen GU AMC qHTS for Zika virus inhibitors (AID 1347154); further: nearly all actives have a fitted effect of over 70% in size
In short: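 Unlinked Zika NS2B hydrophilic domain–NS3 protease complex at 25 nM in 10 mM Tris-HCl pH 8.0, 0.01% Tween 20, with an AMC peptide substrate. Fluorescence change (340/450 nm) over 15 min at room temperature, normalized to controls, fitted to 4-parameter Hill.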

[32] = Primary qHTS for small molecule stabilizers of the endoplasmic reticulum resident proteome: Secreted ER Calcium Modulated Protein (SERCaMP) assay (AID 1508630)
In short: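 GLuc-SERCaMP-expressing SH-SY5Y cells, pretreated 16 h with compound, are challenged with thapsigargin to empty ER calcium stores; after 4 h, coelenterazine is added directly to the medium and luminescence is imaged.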

Chain of Glucocorticoid receptor (Homo sapiens) (P04150 whole entry, looked up, the tested form may be a part): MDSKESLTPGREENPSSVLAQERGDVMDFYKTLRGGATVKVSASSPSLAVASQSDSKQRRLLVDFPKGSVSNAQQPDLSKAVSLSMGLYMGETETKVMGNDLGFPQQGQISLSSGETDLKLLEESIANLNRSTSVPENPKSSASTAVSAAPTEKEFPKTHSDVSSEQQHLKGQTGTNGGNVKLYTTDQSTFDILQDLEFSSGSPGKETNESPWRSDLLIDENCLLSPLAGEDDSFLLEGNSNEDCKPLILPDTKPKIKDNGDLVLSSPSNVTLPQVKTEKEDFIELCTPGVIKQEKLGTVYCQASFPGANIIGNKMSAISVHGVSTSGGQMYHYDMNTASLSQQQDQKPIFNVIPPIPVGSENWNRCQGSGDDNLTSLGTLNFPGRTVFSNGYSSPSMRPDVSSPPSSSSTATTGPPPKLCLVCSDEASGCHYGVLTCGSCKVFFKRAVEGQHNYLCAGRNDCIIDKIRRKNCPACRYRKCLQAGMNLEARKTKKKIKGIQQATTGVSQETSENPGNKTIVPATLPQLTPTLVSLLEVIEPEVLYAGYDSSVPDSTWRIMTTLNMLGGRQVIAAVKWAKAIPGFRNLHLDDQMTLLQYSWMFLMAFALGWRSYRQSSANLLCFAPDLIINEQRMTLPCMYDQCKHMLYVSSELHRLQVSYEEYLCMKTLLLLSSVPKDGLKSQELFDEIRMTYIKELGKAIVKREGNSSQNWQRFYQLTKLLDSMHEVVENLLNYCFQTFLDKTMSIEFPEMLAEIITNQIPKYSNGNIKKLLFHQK
Chain of Alpha-galactosidase (Coffea arabica) (Q42656 whole entry, looked up): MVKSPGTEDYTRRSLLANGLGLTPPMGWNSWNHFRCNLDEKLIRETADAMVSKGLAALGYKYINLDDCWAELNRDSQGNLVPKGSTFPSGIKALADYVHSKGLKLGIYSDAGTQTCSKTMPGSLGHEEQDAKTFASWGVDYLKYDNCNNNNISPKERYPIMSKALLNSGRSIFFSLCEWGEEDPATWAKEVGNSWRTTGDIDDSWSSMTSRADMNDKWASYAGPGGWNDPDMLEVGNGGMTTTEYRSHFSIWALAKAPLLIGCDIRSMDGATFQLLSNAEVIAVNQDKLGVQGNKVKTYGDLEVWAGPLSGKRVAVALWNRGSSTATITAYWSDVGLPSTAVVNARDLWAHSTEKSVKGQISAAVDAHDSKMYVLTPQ
Chain of 3',5'-cyclic-AMP phosphodiesterase 4B (Homo sapiens) (Q07343 whole entry, looked up): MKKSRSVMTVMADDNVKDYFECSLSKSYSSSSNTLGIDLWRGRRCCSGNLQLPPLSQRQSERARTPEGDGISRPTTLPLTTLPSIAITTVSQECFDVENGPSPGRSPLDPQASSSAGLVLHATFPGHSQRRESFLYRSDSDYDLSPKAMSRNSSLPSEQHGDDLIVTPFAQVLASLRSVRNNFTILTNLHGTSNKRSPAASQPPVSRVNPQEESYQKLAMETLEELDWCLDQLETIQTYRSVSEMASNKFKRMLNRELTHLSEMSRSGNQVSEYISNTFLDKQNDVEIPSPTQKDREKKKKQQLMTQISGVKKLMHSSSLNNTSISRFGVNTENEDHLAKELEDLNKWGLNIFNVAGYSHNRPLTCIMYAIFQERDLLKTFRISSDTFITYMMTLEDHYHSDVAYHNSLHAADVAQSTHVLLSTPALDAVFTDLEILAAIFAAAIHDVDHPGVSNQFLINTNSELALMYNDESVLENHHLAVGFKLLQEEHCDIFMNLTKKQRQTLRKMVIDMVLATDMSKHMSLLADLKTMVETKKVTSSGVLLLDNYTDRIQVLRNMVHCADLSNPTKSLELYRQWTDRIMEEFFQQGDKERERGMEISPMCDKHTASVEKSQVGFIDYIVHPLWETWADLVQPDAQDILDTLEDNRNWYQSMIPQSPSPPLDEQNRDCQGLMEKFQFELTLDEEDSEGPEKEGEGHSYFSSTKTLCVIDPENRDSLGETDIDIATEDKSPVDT
Chain of Muscarinic acetylcholine receptor M1 (Rattus norvegicus) (P08482 whole entry, looked up): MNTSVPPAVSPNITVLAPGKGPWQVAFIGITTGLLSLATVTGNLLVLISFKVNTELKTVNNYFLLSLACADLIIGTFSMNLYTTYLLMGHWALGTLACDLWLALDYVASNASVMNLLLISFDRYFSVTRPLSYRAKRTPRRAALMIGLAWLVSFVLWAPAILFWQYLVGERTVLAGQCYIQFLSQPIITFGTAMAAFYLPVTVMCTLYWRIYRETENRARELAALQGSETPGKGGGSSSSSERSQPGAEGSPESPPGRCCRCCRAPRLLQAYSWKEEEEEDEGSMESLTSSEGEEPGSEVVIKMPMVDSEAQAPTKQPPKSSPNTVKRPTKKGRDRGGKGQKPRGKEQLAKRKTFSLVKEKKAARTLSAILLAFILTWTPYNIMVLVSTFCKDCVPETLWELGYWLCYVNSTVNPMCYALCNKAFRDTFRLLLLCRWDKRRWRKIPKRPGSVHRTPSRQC
Chain of ATP-dependent DNA helicase Q1 (Homo sapiens) (P46063 whole entry, looked up): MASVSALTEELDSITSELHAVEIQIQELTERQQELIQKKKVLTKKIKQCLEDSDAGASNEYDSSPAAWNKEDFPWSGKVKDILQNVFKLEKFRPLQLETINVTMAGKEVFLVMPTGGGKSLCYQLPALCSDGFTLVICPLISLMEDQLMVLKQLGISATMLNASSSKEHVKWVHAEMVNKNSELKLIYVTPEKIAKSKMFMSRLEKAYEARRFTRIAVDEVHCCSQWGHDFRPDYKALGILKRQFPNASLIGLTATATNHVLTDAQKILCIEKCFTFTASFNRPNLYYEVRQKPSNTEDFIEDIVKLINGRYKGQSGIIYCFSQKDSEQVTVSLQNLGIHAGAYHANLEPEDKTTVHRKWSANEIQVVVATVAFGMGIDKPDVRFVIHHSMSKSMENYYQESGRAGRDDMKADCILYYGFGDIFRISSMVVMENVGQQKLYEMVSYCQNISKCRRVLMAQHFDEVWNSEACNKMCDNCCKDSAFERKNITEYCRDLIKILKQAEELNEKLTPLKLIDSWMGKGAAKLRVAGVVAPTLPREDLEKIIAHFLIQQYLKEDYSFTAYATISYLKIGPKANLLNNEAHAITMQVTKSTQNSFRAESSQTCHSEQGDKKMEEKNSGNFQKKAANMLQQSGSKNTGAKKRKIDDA
Chain of DNA repair nuclease/redox regulator APEX1 (Homo sapiens) (P27695 whole entry, looked up): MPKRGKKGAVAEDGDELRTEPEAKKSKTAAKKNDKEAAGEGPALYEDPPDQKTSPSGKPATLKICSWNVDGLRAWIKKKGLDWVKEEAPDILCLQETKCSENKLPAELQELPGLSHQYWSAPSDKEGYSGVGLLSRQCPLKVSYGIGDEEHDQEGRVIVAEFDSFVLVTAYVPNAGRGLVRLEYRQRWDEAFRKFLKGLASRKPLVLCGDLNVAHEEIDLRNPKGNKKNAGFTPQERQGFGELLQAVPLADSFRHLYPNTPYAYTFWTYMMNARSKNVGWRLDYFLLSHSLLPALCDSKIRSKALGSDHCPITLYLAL
Chain of Alpha-galactosidase A (Homo sapiens) (P06280 whole entry, looked up): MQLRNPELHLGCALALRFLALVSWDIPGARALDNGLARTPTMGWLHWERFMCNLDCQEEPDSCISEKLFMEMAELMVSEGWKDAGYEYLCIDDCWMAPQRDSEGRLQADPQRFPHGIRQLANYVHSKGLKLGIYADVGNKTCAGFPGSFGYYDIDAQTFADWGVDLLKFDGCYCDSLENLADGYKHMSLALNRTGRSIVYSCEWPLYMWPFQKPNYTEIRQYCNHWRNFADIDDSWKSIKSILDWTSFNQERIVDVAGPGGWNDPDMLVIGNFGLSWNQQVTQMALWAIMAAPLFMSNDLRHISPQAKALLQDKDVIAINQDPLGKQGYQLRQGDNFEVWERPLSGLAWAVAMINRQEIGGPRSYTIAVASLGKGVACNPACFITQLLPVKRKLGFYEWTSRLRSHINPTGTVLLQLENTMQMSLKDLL
Chain of Thyrotropin receptor (Homo sapiens) (P16473 whole entry, looked up): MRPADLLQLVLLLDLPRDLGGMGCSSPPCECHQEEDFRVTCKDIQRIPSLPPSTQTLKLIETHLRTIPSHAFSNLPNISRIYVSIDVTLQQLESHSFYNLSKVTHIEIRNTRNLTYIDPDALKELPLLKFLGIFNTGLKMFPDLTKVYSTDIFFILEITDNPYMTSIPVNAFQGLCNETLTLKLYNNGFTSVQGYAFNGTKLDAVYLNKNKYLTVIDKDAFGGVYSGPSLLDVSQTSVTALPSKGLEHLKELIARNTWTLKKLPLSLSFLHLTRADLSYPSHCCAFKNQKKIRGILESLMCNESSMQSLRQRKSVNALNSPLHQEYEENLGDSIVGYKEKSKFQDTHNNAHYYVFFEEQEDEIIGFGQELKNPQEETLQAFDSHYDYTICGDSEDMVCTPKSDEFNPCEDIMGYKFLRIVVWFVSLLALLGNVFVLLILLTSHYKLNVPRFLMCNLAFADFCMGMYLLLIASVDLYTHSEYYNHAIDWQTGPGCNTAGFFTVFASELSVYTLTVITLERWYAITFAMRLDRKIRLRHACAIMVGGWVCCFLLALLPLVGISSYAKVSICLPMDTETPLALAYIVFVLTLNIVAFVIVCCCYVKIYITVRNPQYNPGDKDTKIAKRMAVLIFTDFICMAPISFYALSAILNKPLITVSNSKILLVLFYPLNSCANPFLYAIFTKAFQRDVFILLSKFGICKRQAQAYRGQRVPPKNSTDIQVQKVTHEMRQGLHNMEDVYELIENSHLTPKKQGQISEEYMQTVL
Chain of Galactokinase (Homo sapiens) (P51570 whole entry, looked up): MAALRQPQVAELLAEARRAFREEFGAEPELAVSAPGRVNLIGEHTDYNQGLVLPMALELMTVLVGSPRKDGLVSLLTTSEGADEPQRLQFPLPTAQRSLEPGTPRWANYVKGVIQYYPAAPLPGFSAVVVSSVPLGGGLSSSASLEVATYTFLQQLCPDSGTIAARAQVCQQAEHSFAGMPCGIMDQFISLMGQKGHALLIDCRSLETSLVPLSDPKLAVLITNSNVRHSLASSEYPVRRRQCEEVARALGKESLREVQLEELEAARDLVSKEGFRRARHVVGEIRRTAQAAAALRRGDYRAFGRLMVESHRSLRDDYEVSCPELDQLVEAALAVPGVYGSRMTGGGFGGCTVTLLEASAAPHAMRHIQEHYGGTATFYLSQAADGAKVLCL

## CP(=O)(O)CCCN
[1]
  activity change, negative = inhibition: 0.206% (inactive)
[2]
  outcome: inactive
[3]
  Potency: > 46 µM (inactive)
[4]
  Potency: > 46 µM (inactive)
[5]
  outcome: inactive
[6]
  Potency: inactive
[7]
  outcome: inactive
[8]
  activation: 7.54% (inactive)
[9]
  Potency: inactive
[10]
  outcome: inactive
[11]
  outcome: inactive
[12]
  outcome: inactive
[13]
  outcome: inactive
[14]
  outcome: inactive
[15]
  outcome: inactive
[16]
  Potency: inactive
[17]
  Potency: inactive
[18]
  outcome: inactive
[19]
  Potency: inactive
[20]
  Potency: 2.82 µM (active)
[21]
  Potency: inactive
[22]
  Potency: inactive
[23]
  Potency: inactive
[24]
  Potency: inactive
[25]
  outcome: inactive
[26]
  activation: 1.06% (inactive)
[27]
  outcome: inactive
[28]
  Potency: inactive
[29]
  Potency: inactive
[30]
  Potency: inactive
[31]
  Potency: inactive
[32]
  Potency: inactive
